Most compounds without a hit are left out; they make up all but 3.1% or so of the library.
miR-122 sensor – miR-122 inhibition in Huh7 cells | AID 602342 | 340,000 tested, 0.3% active | activation (reporter increase), % at 12.5 µM | Huh7 miR-122 Renilla luciferase sensor, 48 h; neutral wells = 0, positive control = 100;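 active means mean replicate activation score at least 90 and every replicate individually at or above 90; inconclusive means only one of the two criteria met; inactive means neither criterion met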;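 further: higher luciferase means less miR-122 activity so hits act as miR-122 inhibitors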
Env fusion inh – blocks HIV Env-driven cell-cell fusion; HeLa-JRFL Env/CEM21 cell fusion, luciferase; 360,000 tested, 1.1% active; AID 651610; inhibition, % at 12.3 µM;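 active means mean replicate inhibition score of at least 50 and every replicate individually at or above 50; inconclusive means only one of the two criteria met; inactive means mean below 50 and not all replicates reaching 50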
PAX8 inh HTS – lowers PAX8-driven luciferase in RMG-I cells; RMG-I TPO-luciferase reporter, SteadyGlo, 24 h; inhibition, % at 12.6 µM; 360,000 tested, 1.2% active; AID 652154;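 active means mean replicate inhibition at least 60% with every replicate also reaching 60%; inconclusive means only one of the two criteria is met; inactive means mean below 60% and not all replicates reaching 60%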;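 further: luciferase light reporting Pax8 driven TPO promoter activity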
Statin myotox sup – suppressors of simvastatin-induced myotoxicity in C2C12 myotubes | 330,000 tested, 0.78% active | ATP luminescence, 48 h; scaled: DMSO 0, geranylgeraniol control 100 | rescue of ATP level, % at 7.49 µM;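 active means mean ATP rescue above about 67%, or every replicate alone reaching that limit, limit read from the data, passing the limit was not always enough; inconclusive means no clear call, values can overlap the other calls; inactive means mean under the limit and some replicate under it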;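 further: myotubes were challenged with 10 µM simvastatin during compound exposure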
EWS-Fli block – EWS/Fli transcriptional activity inhibition. inhibition, % at 12.6 µM. 350,000 tested, 0.67% active. A673 NR0B1-luciferase reporter, viability-normalised;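 active means mean inhibition of at least 50% after viability correction, with every replicate also passing that limit; inconclusive means mean reaches 50% but only one of two replicates passes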;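 further: firefly luciferase signal divided by Alamar Blue viability fluorescence both relative to DMSO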
INS-1E GSIS act – primary screen for activators of insulin secretion dependent on glucose, INS-1E cells, GLuc reporter luminescence; INS-1E GLuc reporter insulin secretion, 2-3 h; activation, % at 16.6 µM; 370,000 tested, 0.61% active;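 active means lowest replicate activation of at least 40%, so every replicate reaches that level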
DNA binder FP – DNA binding small molecules; shares compounds with EWS-Fli block; salmon sperm DNA acridine orange fluorescence polarization; AC35, µM (titrated, usually from 68 µM); 640 tested, 2% active;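 active means fitted curve reaches a 35% signal fall AC35 below twice the sample's top valid tested dose, actives reach about 48 µM in these data; inactive means the rest, including activity in the rising direction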;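 further: lower polarization ratio signals compound binding to DNA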
Of the large screens only hits and unclear results are named; the others gave an inactive call (follow-up assays come after a bar, where shown); ! = not active in a repeat.

O=C(COC(=O)c1ccc[nH]c1=O)Nc1ccc(N2CCCCC2)cc1	Env fusion inh 62.3, EWS-Fli block 75.4 | DNA binder FP inactive
O=C1c2ccccc2C(=O)N1CC(O)COCc1ccccc1 (stereo not drawn)	none (no result: miR-122 sensor, PAX8 inh HTS, EWS-Fli block)
CCOc1cc(N2CCC(O)CC2)ccc1Nc1ncc2c(n1)N(C)c1ccccc1C(=O)N2C	EWS-Fli block 55 (no result: miR-122 sensor, Statin myotox sup) | DNA binder FP inactive
CC1(CCc2ccccc2)NC(=O)N(CC(=O)N2CC(=O)Nc3ccccc32)C1=O (stereo not drawn)	EWS-Fli block 62 | DNA binder FP inactive
Cn1c(-c2ccco2)n[nH]c1=S	none (no result: miR-122 sensor, Statin myotox sup)
COc1cc(-c2nc3ccc(C)cn3c2NCc2ccccc2)ccc1-c1cccc(Cl)c1	none
C/C(=N\Nc1cccc2cccnc12)c1ccccn1	EWS-Fli block 61 (no result: miR-122 sensor, Statin myotox sup) | DNA binder FP inactive
CCCc1nc2ccc(NC(=O)c3cccs3)cc2c(=O)n1Cc1ccccc1Cl	EWS-Fli block 60 (no result: miR-122 sensor, Statin myotox sup) | DNA binder FP inactive
N/C(Cc1nc(-c2ccc(F)cc2)cs1)=N\O	EWS-Fli block 77 (no result: Statin myotox sup) | DNA binder FP inactive
Cc1ccc(S(=O)(=O)Nc2ccc3c(c2)C(=O)N([C@H](C)CO)C[C@@H](C)[C@@H](CN(C)Cc2ccc(C(=O)Nc4ccccc4N)cc2)O3)cc1	EWS-Fli block 51 | DNA binder FP inactive
O=C(C[C@H]1C=C[C@@H](NC(=O)c2cccc(F)c2)[C@H](CO)O1)NCCN1CCCC1	none (no result: miR-122 sensor)
CN1c2ccc(-c3ccccc3)cc2[C@H]2[C@H](CCN2C(=O)Nc2ccccc2F)[C@H]1CO	none (no result: Env fusion inh)
C[C@@H]1CN([C@H](C)CO)C(=O)c2cc(NC(=O)CCC(F)(F)F)ccc2O[C@@H](C)CCCCO[C@H]1CN(C)C(=O)Nc1cccc2ccccc12	none (no result: Statin myotox sup)
Cc1ccc(NC(=O)CCN2CCCCC2)cc1	EWS-Fli block 65.6 | DNA binder FP inactive
COc1cccc(NC(=O)Nc2ccc3c(c2)C(=O)N(C)[C@@H]2CC[C@@H](CC(=O)NCCc4ccccc4)O[C@@H]2CO3)c1	Env fusion inh inconclusive (no result: miR-122 sensor)
COc1ccccc1NC(=O)N1CCN(c2ccc(F)cc2)CC1	none (no result: PAX8 inh HTS, EWS-Fli block, INS-1E GSIS act)
CN(C)CC(=O)N1C[C@@H]2N[C@H](C1)C2c1ccc(/C=C/c2ccccc2)cc1 (stereo partly drawn)	none (no result: miR-122 sensor, Env fusion inh, Statin myotox sup)
C[C@H](CO)N1C[C@H](C)[C@H](CN(C)Cc2ccncc2)Oc2ncccc2C1=O	none (no result: miR-122 sensor)
COc1ccccc1N1CCN(C2CCN(C(=O)c3ccc(F)cc3)CC2)CC1	none (no result: Statin myotox sup)
COc1ccc(C(CCNCc2ccc(OC(C)C)cc2)C(C)C)cc1 (stereo not drawn)	EWS-Fli block 70 (no result: Statin myotox sup) | DNA binder FP inactive
N#C[C@H]1[C@H](c2ccc(-c3ccccc3F)cc2)[C@@H](CO)N1C(=O)Cc1ccccc1	PAX8 inh HTS inconclusive, EWS-Fli block 62.1 (no result: miR-122 sensor) | DNA binder FP inactive
COc1ccccc1C(CCNCc1ccc(N(C)C)cc1)c1ccc(OC(C)C)cc1 (stereo not drawn)	Env fusion inh 55, EWS-Fli block 60 (no result: miR-122 sensor) | DNA binder FP inactive
C[C@H]1CCCCO[C@H](CN(C)Cc2ccc(C(F)(F)F)cc2)[C@@H](C)CN([C@@H](C)CO)C(=O)c2cc(NC(=O)Nc3ccccc3)ccc2O1	EWS-Fli block 65 (no result: Statin myotox sup) | DNA binder FP inactive
COC(=O)[C@H](Cc1ccc(O)cc1)NC(=O)Cn1cnc(C(=O)Nc2ccc(C)c(C)c2)n1	none (no result: Env fusion inh)
C[C@H](CO)N1C[C@H](C)[C@H](CN(C)CC2CCCCC2)Oc2ccc(NC(=O)Cn3cnnn3)cc2C1=O	none (no result: PAX8 inh HTS)
CCOc1ccc(N=Nc2ccc(O)c3ncccc23)cc1	EWS-Fli block 58 (no result: miR-122 sensor) | DNA binder FP inactive
CCCCOc1ccc(NC(=O)C(=O)NCCCn2ccnc2)cc1	PAX8 inh HTS 85, EWS-Fli block 78 (no result: miR-122 sensor, Statin myotox sup) | DNA binder FP inactive
CN=c1scc(-c2ccccc2F)n1/N=C/c1ccc[nH]1	Env fusion inh 67, PAX8 inh HTS 96, EWS-Fli block 87 | DNA binder FP inactive
C[C@H](CO)N1C[C@H](C)[C@H](CN(C)Cc2ccc(C(=O)Nc3ccccc3N)cc2)Oc2ccc(NS(=O)(=O)c3cccs3)cc2C1=O	EWS-Fli block 54 (no result: Env fusion inh, PAX8 inh HTS) | DNA binder FP inactive
Cc1cccc(C)c1NC(=O)CN1CCN(C(=O)CNC(=O)c2ccc(-c3ccccc3)cc2)CC1	none (no result: INS-1E GSIS act)
C[C@@H]1CCCCO[C@H](CN(C)C(=O)c2ccncc2)[C@H](C)CN([C@@H](C)CO)C(=O)c2cc(NS(=O)(=O)c3ccccc3)ccc2O1	none (no result: Statin myotox sup)
Cc1onc(-c2ccccc2)c1C(=O)NC(=S)NNC(=O)c1ccccc1O	none (no result: miR-122 sensor, Statin myotox sup)
CCCCCCN(C(=O)CCCCCN1C(=O)NC(c2ccc(Cl)cc2)C(C(=O)OCc2ccccc2)=C1C)C(C(=O)NCCCC)c1ccc(OCC(=O)OC)c(C(=O)OC)c1 (stereo not drawn)	EWS-Fli block 66 (no result: miR-122 sensor, Statin myotox sup) | DNA binder FP inactive
CCCN1C(=O)/C(=C/c2nc3ccccc3c(=O)[nH]2)c2ccccc21	EWS-Fli block 84.5 (no result: miR-122 sensor, Statin myotox sup) | DNA binder FP inactive
N#C[C@H]1[C@@H](c2ccccc2-c2ccccc2)[C@H](CO)N1C(=O)NC1CCCCC1	none (no result: miR-122 sensor, Statin myotox sup)
O=S(=O)(NCCC1=CCCCC1)c1ccccc1Cl	miR-122 sensor inconclusive (no result: Env fusion inh)
CC(C)(C)C(=O)Nc1ccc(N=Nc2ccccc2)cc1	EWS-Fli block 59.2 | DNA binder FP inactive
CS(=O)(=O)N1CCCCC1c1cc(C(=O)Nc2ccccc2)no1 (stereo not drawn)	none
N#CC(=C1C=CC(=NO)C(Cl)=C1)c1ccccc1	PAX8 inh HTS 73, EWS-Fli block 51 (no result: miR-122 sensor, Statin myotox sup, INS-1E GSIS act) | DNA binder FP inactive
CN1c2ccc(C3=CCCCC3)cc2[C@@H]2[C@@H](CCN2S(=O)(=O)c2ccccc2)[C@@H]1CO	none (no result: Env fusion inh)
CCOc1ccccc1CNC(=O)c1ccc(Sc2ccc(Cl)cc2)c(NC(C)=O)c1	EWS-Fli block 79.9 | DNA binder FP inactive
Cc1ccc(S(=O)(=O)NCC[C@H]2CC[C@H](NC(=O)Nc3ccccc3F)[C@@H](CO)O2)cc1	none (no result: miR-122 sensor)
O=C(N/N=C/c1cccs1)c1n[nH]c2c1CCCC2	PAX8 inh HTS 64.6, EWS-Fli block 51.9 (no result: Statin myotox sup) | DNA binder FP inactive
O=C(C/C=N/OCc1ccc(Cl)cc1)c1cnc(-c2ccccc2)s1	none (no result: Env fusion inh, PAX8 inh HTS, EWS-Fli block)
CCCN1C[C@H](C)[C@H](OC)CN(C)C(=O)c2ccc(NC(=O)C3CCC3)cc2OC[C@H]1C	none (no result: PAX8 inh HTS)
COc1ccccc1CNC(=O)c1c(-c2ccccc2Cl)noc1C	none
C=C(C(=O)c1ccccc1)C(C)C(=C)C(=O)c1ccccc1	PAX8 inh HTS 97.5, EWS-Fli block 72.6 (no result: miR-122 sensor, Statin myotox sup, INS-1E GSIS act) | DNA binder FP inactive
O=C(C[C@H]1C[C@H]2c3cc(NS(=O)(=O)c4ccc(F)cc4)ccc3O[C@H]2[C@H](CO)O1)NCc1ccc(Oc2ccccc2)cc1	PAX8 inh HTS 99.3, EWS-Fli block 54.2 | DNA binder FP inactive
C[C@H](CO)N1C[C@H](C)[C@@H](CN(C)Cc2ccc(C(F)(F)F)cc2)OCCCC[C@H](C)Oc2ccc(NS(=O)(=O)c3ccc(F)cc3)cc2C1=O	PAX8 inh HTS 94, EWS-Fli block 56 (no result: Statin myotox sup) | DNA binder FP inactive
O=S(=O)(NCC1OCCc2ccccc21)c1ccc(S(=O)(=O)N2CCOCC2)cc1 (stereo not drawn)	none (no result: Env fusion inh, PAX8 inh HTS, EWS-Fli block)

Screens as filed in PubChem.
